Measurements: the supplement of paper PMC7261846
± gives the uncertainty stated by the source.

Tested on: Candida albicans SNY425 biofilm
Assay: biofilm OD600 with compound plus antifungal (OD600 (absorbance)); higher = more biofilm remaining
[1] = assay detail: disruption of 24-h mature biofilm (compound + antifungal for a second 24 h)
[2] = assay detail: sustained inhibition (compound + antifungal during 90-min adherence and 24-h growth)

| Structure (SMILES) | biofilm OD600 [1] | biofilm OD600 [2] |
| --- | --- | --- |
| O=C(O[C@@H]1Cc2c(O)cc(O)cc2O[C@@H]1c1cc(O)c(O)c(O)c1)c1cc(O)c(O)c(O)c1 [Epigallocatechin gallate] + C[C@@H]1[C@H](O)[C@@H](C)/C=C/C=C/C=C/C=C/C=C/C=C/C=C/[C@H](O[C@@H]2O[C@H](C)[C@@H](O)[C@H](N)[C@@H]2O)C[C@@H]2O[C@](O)(C[C@@H](O)C[C@@H](O)[C@H](O)CC[C@@H](O)C[C@@H](O)CC(=O)O[C@H]1C)C[C@H](O)[C@H]2C(=O)O [amphotericin B] (first compound 12.5 µM) | 0.27 ± 0.017 | 0.231 ± 0.014 |
| O=C(O)CNC(=O)C(CS)Cc1ccccc1 (racemic) [DL-Thiorphan] + C[C@@H]1[C@H](O)[C@@H](C)/C=C/C=C/C=C/C=C/C=C/C=C/C=C/[C@H](O[C@@H]2O[C@H](C)[C@@H](O)[C@H](N)[C@@H]2O)C[C@@H]2O[C@](O)(C[C@@H](O)C[C@@H](O)[C@H](O)CC[C@@H](O)C[C@@H](O)CC(=O)O[C@H]1C)C[C@H](O)[C@H]2C(=O)O [amphotericin B] (first compound 12.5 µM) | 0.264 ± 0.0083 | 0.164 ± 0.012 |
| Cc1cccc(C)c1OCC(=O)N[C@@H](Cc1ccccc1)[C@@H](O)C[C@H](Cc1ccccc1)NC(=O)[C@H](C(C)C)N1CCCNC1=O [lopinavir] + C[C@@H]1[C@H](O)[C@@H](C)/C=C/C=C/C=C/C=C/C=C/C=C/C=C/[C@H](O[C@@H]2O[C@H](C)[C@@H](O)[C@H](N)[C@@H]2O)C[C@@H]2O[C@](O)(C[C@@H](O)C[C@@H](O)[C@H](O)CC[C@@H](O)C[C@@H](O)CC(=O)O[C@H]1C)C[C@H](O)[C@H]2C(=O)O [amphotericin B] (first compound 12.5 µM) | 0.246 ± 0.0051 | 0.14 ± 0.015 |
| C[C@]1(Cn2ccnn2)[C@H](C(=O)O)N2C(=O)C[C@H]2S1(=O)=O [Tazobactam] + CC[C@H](C)C[C@H](C)CCCCCCCCC(=O)N[C@H]1C[C@@H](O)[C@@H](NCCN)NC(=O)[C@@H]2[C@@H](O)CCN2C(=O)[C@H]([C@H](O)CCN)NC(=O)[C@H]([C@H](O)[C@@H](O)c2ccc(O)cc2)NC(=O)[C@@H]2C[C@@H](O)CN2C(=O)[C@H]([C@@H](C)O)NC1=O [caspofungin] (first compound 12.5 µM) | 0.275 ± 0.014 | 0.181 ± 0.0097 |
| CC(C)C[C@H](NC(=O)[C@H]1O[C@@H]1C(=O)O)C(=O)NCCCCN=C(N)N + C[C@@H]1[C@H](O)[C@@H](C)/C=C/C=C/C=C/C=C/C=C/C=C/C=C/[C@H](O[C@@H]2O[C@H](C)[C@@H](O)[C@H](N)[C@@H]2O)C[C@@H]2O[C@](O)(C[C@@H](O)C[C@@H](O)[C@H](O)CC[C@@H](O)C[C@@H](O)CC(=O)O[C@H]1C)C[C@H](O)[C@H]2C(=O)O [amphotericin B] (first compound 12.5 µM) | 0.266 ± 0.0082 | 0.209 ± 0.0073 |
| CCCCC[C@H](CC(=O)NO)C(=O)N[C@H](C(=O)N1CCC[C@H]1CO)C(C)C [Actinonin] + OC(Cn1cncn1)(Cn1cncn1)c1ccc(F)cc1F [fluconazole] (first compound 12.5 µM) | 0.267 ± 0.0099 | 0.145 ± 0.0085 |
